Source: PubChem
Rows were chosen to be rich in hits. Some 6% of all compounds tested hit in one or more screens of this group.
Tau fibril ThT: blocks human tau fibril formation measured by thioflavin T; recombinant tau K18 P301L, heparin-induced fibrillization, ThT fluorescence; Potency, µM (titrated, usually from 57.4 µM), for the others: at the top dose activity, negative = inhibition, most hits filed as inhibitors; 270,000 compounds, 2.1% hits; AID 1460; further: nearly all actives have a fitted effect of over 55% in size
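Using a mix of unlabeled (15 uM) and Alexa 594-labeled (0.24 uM) tau K18 P301L, heparin-triggered fibrillization over 6 hr at 37 C was scored by ThT fluorescence.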
Sfp inh: Sfp phosphopantetheinyl transferase inhibition; Q9F4F7; Biochemical Sfp PPTase activity, qHTS; Potency, µM, for inactives: largest response in the series, negative = inhibition, usual class: inhibitors; 310,000 compounds, 3.5% hits; AID 1490;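 further: the enzyme is Sfp with the accession as filed and its product quenches rhodamine fluorescence; 0% = enzyme reaction without inhibitor and -100% = no enzyme wells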
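Step 1, compound plus 15 nM Sfp-PPTase, 15 min, room temperature. Step 2, add rhodamine-CoA (5 uM) and BHQ-2-YbbR (12.5 uM). Step 3, read 525/598 nm fluorescence at 0 and 30 min.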
PLK1 PBD block: PLK1 (human) polo-box domain binding inhibition; 360,000 compounds, 2.8% hits; Plk1 PBD binding of FITC phosphopeptide, fluorescence polarization; P53350; Potency, µM, inactives show max response, negative = inhibition, most hits filed as inhibitors; further: series mostly up to about 57 µM; nearly all actives have a fitted effect of over 65% in size
Target sequence (P53350 whole entry, looked up, the tested form may be a part): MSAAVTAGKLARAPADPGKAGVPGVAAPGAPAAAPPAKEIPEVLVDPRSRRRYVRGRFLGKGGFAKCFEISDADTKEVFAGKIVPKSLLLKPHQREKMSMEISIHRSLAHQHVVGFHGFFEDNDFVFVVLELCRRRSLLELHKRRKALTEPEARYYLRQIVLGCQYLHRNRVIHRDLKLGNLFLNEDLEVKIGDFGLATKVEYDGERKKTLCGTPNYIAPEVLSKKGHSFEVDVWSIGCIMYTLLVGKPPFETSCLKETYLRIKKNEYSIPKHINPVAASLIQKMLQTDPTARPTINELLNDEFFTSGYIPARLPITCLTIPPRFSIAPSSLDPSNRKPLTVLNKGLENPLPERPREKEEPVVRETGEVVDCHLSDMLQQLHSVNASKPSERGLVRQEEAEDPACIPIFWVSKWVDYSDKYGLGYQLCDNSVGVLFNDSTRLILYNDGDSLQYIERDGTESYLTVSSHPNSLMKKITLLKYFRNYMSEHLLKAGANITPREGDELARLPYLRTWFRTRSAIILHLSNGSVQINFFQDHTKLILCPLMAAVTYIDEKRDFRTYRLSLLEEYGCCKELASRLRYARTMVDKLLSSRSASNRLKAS
Tau fluor cs: counter-screen for tau fibril formation inhibitors; tau K18 P301L (four-repeat tau fragment) Alexa594 fluorescence, heparin fibrillization; Potency, µM (series often up to 57.7 µM), for the others: at the top dose activity change, negative = decrease; 280,000 compounds, 0.93% hits; further: nearly all actives have a fitted effect of over 55% in size
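Human K18 P301L tau (15 uM unlabeled plus 0.24 uM Alexa 594-labeled, final) in 100 mM sodium acetate pH 7 was mixed with compound and 20 uM heparin and incubated 6 hr at 37 C.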
VDR inh: vitamin D3 receptor (human) inhibition | VDR-SRC2-3 peptide fluorescence polarization, 2 h | Potency, µM, for inactives: max response, negative = inhibition, usual class: inhibitors | 400,000 compounds, 0.93% hits
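VDR–SRC2-3 interaction, FP format. Cmpds 23 nl via pintool, brief spin, 2 h ambient incubation.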
Tau fibril FP: inhibitors of human tau fibril formation. K18 P301L tau heparin fibrillization, Alexa594 FP, 6 h. Potency, µM (series often up to 57.7 µM), for inactives: top-dose activity, negative = inhibition, actives largely listed as inhibitors. 280,000 compounds, 0.39% hits. P10636; further: nearly all actives have a fitted effect of over 55% in size
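Human tau K18 […] P301L fragment, 15 uM unlabeled plus 0.24 uM Alexa 594-labeled tau (final), with compound and 20 uM heparin in 100 mM sodium acetate pH 7; 6 hr at 37 C, then Alexa 594 FP read.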
Numbers without * were called inactive; u = inconclusive; x = no result shown; [ ] = another dose, or the depositor's remark. The call rests on the fitted dose curve; in most records, active means well fitted curve in the direction sought with a large enough effect; inconclusive means small, poorly fitted or top-dose-only effect, or another doubt; inactive means no such curve, though single readings can be large; an effect the other way counts as inactive or inconclusive. Unless noted, on the % scale 0 is the no-effect control and ±100 the full control effect; potency means the concentration at half of the fitted maximal effect.

SMILES	Tau fibril ThT	Sfp inh	PLK1 PBD block	Tau fluor cs	VDR inh	Tau fibril FP
COC(=O)c1cc(NC(=O)c2ccc([N+](=O)[O-])cc2)c(=O)oc1C	u	-15%	-6%	-22%	-9%	-4%
Cc1ccc(NC(=O)Cn2c(=O)n(Cc3ccc4c(c3)OCO4)c(=O)c3ccc(C(=O)NC4CCCCC4)cc32)cc1	17%	x	x	-20%	20%	u
CCc1cccc(CC)c1N(COC)C(=O)Cn1c(CC)nc2ccccc21	-9%	x	x	-5%	-13%	6%
CC1CCCC(NC(=O)CCC(=O)c2ccc(F)cc2)C1C (stereo not drawn)	-4%	5%	24µM*	1%	-18%	0%
COc1cc(Cl)c(C)cc1NC(=O)Cn1cc(S(=O)(=O)N2CCC(C)CC2)c2ccccc2c1=O	0%	x	x	-10%	-7%	-13%
COCCNc1nc(-c2ccc(N(C)C)cc2)nc2ccccc12	u	u	x	u	79µM*	5%
CCOc1ccc(C2C(=O)N(C3CCCCCC3)CC(=O)N2CCc2ccc(Cl)cc2)cc1OC (stereo not drawn)	0%	x	x	6%	10%	6%
O=C(CSc1nnc2c(n1)[nH]c1ccccc12)Nc1cccc(S(=O)(=O)N2CCOCC2)c1	-3%	79µM*	-25%	u	0%	-12%
O=C1c2cccc3cccc(c23)C(=O)N1CCN1CCN(CC(O)COc2ccc3ccccc3c2)CC1 (stereo not drawn)	u	25µM*	-5%	-27%	-6%	-5%
CC1=NN(c2ccccc2)C(=O)/C1=C/c1ccc[nH]1	13µM*	7%	-7%	-20%	6%	-2%
O=C(O)c1ccccc1C(=O)N1CCN(c2cccc(Cl)c2)CC1	-8%	-13%	-11%	-1%	4%	-4%
CCCC(=O)Oc1c(Sc2ccc(Cl)cc2)c(C)nn1-c1ccccc1	u	x	x	-28%	50µM*	-24%
COc1cc(C=O)c([N+](=O)[O-])cc1OC	3.2µM*	-4%	x	u	x	6.3µM*
Cc1ccc(/C=N/NC(=O)c2cccc3ccccc23)o1	x	-17%	4%	x	4%	x
CCCCS(=O)(=O)c1sc2nc(C)cc(C)c2c1N	-15%	6%	-11%	-8%	11%	2%
Nc1c(C(=O)Nc2ccccc2Br)sc2nc(-c3cccs3)ccc12	u	x	x	3.2µM*[quencher]	0%	u
Cc1noc(C)c1C(=O)N1CCC[C@@]2(CCN(c3cccc(-c4ccccc4)c3)C2)C1	x	2%	x	x	40µM*	x
CCOc1ccccc1CNS(=O)(=O)c1ccc(-c2coc(C)n2)cc1	7%	x	x	-9%	-4%	8%
COc1ccc(-n2c(=O)c(-c3cn(C)c4ccccc34)nc3cncnc32)cc1	x	3%	x	x	-17%	x
NC(C(=O)O)C(O)c1ccc(O)c(O)c1 (stereo not drawn)	x	45µM*	x	x	u	x
CCCc1cc(C(N)=O)c(NC(=O)c2ccco2)s1	12%	u	27µM*	3%	-6%	1%
Cc1cccc(NC(=O)CCS(=O)(=O)c2ccc3c(c2)NC(=O)CS3)n1	x	11%	30µM*	x	u	x
NC(=O)c1sc2nc3c(c(-c4ccco4)c2c1N)CCCC3	u	-12%	-19%	-17%	7%	10%
CC1CCC(C(C)C)C(=O)/C1=C/c1ccc(N)cc1 (stereo not drawn)	x	-3%	24µM*	u	u	8%
Cn1c(=O)c2[nH]c(CN(Cc3ccccc3)Cc3ccccc3)nc2n(C)c1=O	7%	-6%	1%	3%	19%	2%
SMILES	Tau fibril ThT	Sfp inh	PLK1 PBD block	Tau fluor cs	VDR inh	Tau fibril FP
ONCc1ccccc1	x	13µM*	x	x	-2%	x
N#Cc1ccc(-c2ccco2)nc1SCc1ccccc1	-9%	-9%	-4%	u	0%	-15%
CC(C)Sc1nc2c(c(=O)[nH]c(=O)n2C)n1Cc1ccccc1	x	11%	4%	x	0%	x
O=C(Nc1cccc(OCc2cc(=O)n3ccccc3n2)c1)Nc1cccc(C(F)(F)F)c1	2%	x	x	u	0%	u
C=CCNC(=O)c1sc(=S)n(-c2ccc(C(=O)OCC)cc2)c1N	-14%	20µM*	21µM*	-14%	u	-9%
Cc1ccc(OCC(=O)N/N=C/c2cc([N+](=O)[O-])ccc2N2CCCCC2)cc1	-9%	18%	-5%	-16%	-23%	12%
O=S(=O)(O)CCCS(=O)(=O)O	x	16%	x	x	-2%	x
CCOC(=O)C1(Cc2ccccc2)CCCN(C(=O)c2ccc(-n3ccnc3)cc2)C1 (stereo not drawn)	x	13%	-1%	x	22%	x
Cc1ccc(NC(CNS(=O)(=O)c2ccc(Cl)cc2)c2ccccc2)cc1 (stereo not drawn)	1%	12%	-7%	4.5µM*[quencher]	3%	7%
COc1ccc(OC)c(NC(=O)CSc2nc3ccccc3c(=O)n2CCNC(C)=O)c1	-4%	-6%	-6%	3%	8%	6%
Nc1ccccc1Nc1ccccc1	u	-27%	-9%	-29%	5%	1%
Cc1ccc(NC(=O)N(Cc2c[nH]c3ccccc23)C2CCCCCC2)cc1C	-9%	x	x	-23%	-17%	-5%
O=C(NCc1ccccc1F)C1CCN(c2nnc(-n3cccc3)s2)CC1	u	x	x	-13%	-1%	-2%
O=C1C=CC(O)(c2cc(=O)c3c(O)cc(O)cc3o2)C=C1	13µM*	u	-22%	-25%	32µM*	11µM*
COc1ccc(-c2csc(Nc3ccc(C)cn3)n2)cc1OC	13µM*	u	1%	u	-1%	11%
CCOc1ccc2cc(C3CC(c4ccco4)=NN3S(C)(=O)=O)c(=O)[nH]c2c1 (stereo not drawn)	x	22µM*	u	-6%	u	2%
Cc1ccc(C(=O)NCCN2C3=NC[C@@H](Cc4ccccc4)N3C[C@H]2Cc2ccc(O)cc2)cc1Br	u	45µM*	1%	-15%	9%	5%
Cc1cc(=O)[nH]c(N/N=C/c2ccccc2Cl)n1	x	-7%	-12%	x	7%	x
COc1ccc(C(CNC(=O)Cn2c(=O)oc3ccccc32)N(C)C)cc1 (stereo not drawn)	x	20µM*	-4%	x	5%	x
O=C(OCc1nnc(-c2ccc(Cl)cc2)o1)c1ccc(O)cc1	u	-8%	-9%	-26%	-3%	-4%
Cc1cccc(-n2c3nc(=O)[nH]c(=O)c-3cc3cc([N+](=O)[O-])ccc32)c1	u	-18%	11µM*	-7%	-29%	2%
Cc1cc(=O)[nH]c(SCC(=O)C23CC4CC(CC(C4)C2)C3)c1C#N	-13%	-66%	24µM*	-2%	u	-3%
